Test results published in PubChem BioAssay (NCI).
Compounds without any hit were thinned out: in the full panel of roughly 79,000, 15% have a hit. Rule as the data show it: active = growth inhibition above about 70%; inactive = the rest.

Experiments:
[1] = NCI Yeast Anticancer Drug Screen. Data for the rad50 strain (AID 155);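 also: 0% = growth of vehicle-only cultures of the same strain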; conditions: S. cerevisiae rad50 strain growth inhibition; at 50.0 µM; hits give high values
Procedure, shortened: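 A DNA repair-deficient yeast mutant serves as the test organism; compound-induced growth inhibition is calculated against vehicle-treated cells.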

[2] = NCI Yeast Anticancer Drug Screen. Data for the mec2-1 strain (AID 157); conditions: S. cerevisiae mec2-1 strain, at 50.0 µM, hits give high values
Procedure, shortened: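 Readout is yeast growth inhibition, normalised to vehicle-treated controls, in the mec2-1 strain exposed to compound.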

[3] = NCI Yeast Anticancer Drug Screen. Data for the sgs1 mgt1 strain (AID 161);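 also: 0% = growth of cultures given vehicle only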; conditions: S. cerevisiae sgs1 mgt1 strain, at 50.0 µM, hits give high values
Procedure, shortened: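 Percent growth inhibition was derived by comparing compound-exposed mutant yeast with vehicle-exposed cultures. The strain carries alterations in DNA damage repair.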

[4] = NCI Yeast Anticancer Drug Screen. Data for the cln2 rad14 strain (AID 165);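 also: 0% = growth equal to vehicle treated cultures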; conditions: S. cerevisiae cln2 rad14 strain, at 50.0 µM, hits give high values
Procedure, shortened: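 Relative to vehicle controls, growth inhibition of compound-treated cln2 rad14 yeast was recorded.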

[5] = NCI Yeast Anticancer Drug Screen. Data for the bub3 strain (AID 167); conditions: S. cerevisiae bub3 mutant strain, at 50.0 µM, hits give high values
Procedure, shortened: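 Inhibition values come from growth of compound-treated mutant yeast normalised to vehicle-treated controls.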

[6] = NCI Yeast Anticancer Drug Screen. Data for the mlh1 rad18 strain (AID 175); conditions: S. cerevisiae mlh1 rad18 strain growth inhibition; at 50.0 µM; hits give high values
Procedure, shortened: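 Test agents were incubated with a yeast strain of defined genotype (DNA damage repair defect). Inhibition of growth was derived by comparison with vehicle-exposed cultures.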

Measured: growth inhibition

CCOC(=O)C(=CNc1cc(C(F)(F)F)ccc1N1CCOCC1)C(=O)OCC
inactive: [1] -1.4% | [2] -15.2% | [3] -9.5% | [4] 18.6% | [5] 2.25% | [6] -0.1%

BrCCCCCBr
inactive: [1] 12.4% | [2] 6.3% | [3] 1.5% | [4] -48.5% | [5] -5.45% | [6] 15.6%

N#Cc1cnn(-c2ccc(Br)cc2)c1N
inactive: [1] 11.4% | [2] 0.6% | [3] 3.1% | [4] -33.8% | [5] -7% | [6] 6.3%

O=C(O)c1ccc(C(=O)O)nc1
inactive: [1] -39.7% | [2] -4.75% | [3] 0.95% | [4] -14.4% | [5] 4.8% | [6] -1.35%

COc1c2c(c(OC)c3c1C(=O)c1ccccc1C3=O)CC=CC2
inactive: [1] -10.6% | [2] 4.7% | [3] -15.4% | [4] -14.7% | [5] -4% | [6] -4.3%

CCCCCCCc1cc(OC(=O)c2c(C)cc(OC)cc2O)cc(O)c1C(=O)O
inactive: [1] 13.4% | [2] -16.2% | [3] 8.65% | [4] -10% | [5] -14.2% | [6] 16.8%

COC(=O)Nc1cn2cc(C(=O)c3cccs3)ccc2n1
inactive: [1] -2.5% | [2] -21.5% | [3] -9.95% | [4] -10.5% | [5] -42% | [6] -53.2%

CC1C=C(OC(=O)c2ccccc2)C(=O)C(n2cc(F)c(=O)n(C(=O)c3ccccc3)c2=O)O1 (stereo not given)
inactive: [1] 43.2% | [2] 47.3% | [3] 68.7% | [4] 0.1% | [5] -1.25% | [6] 15.6%

Cc1ccc(S(=O)(=O)CN2C(=O)C(c3ccccc3)(c3ccccc3)C23OC(c2ccc(Cl)cc2)=CC3=O)cc1 (stereo not given)
inactive: [1] -2.35% | [2] -7.7% | [3] -5.7% | [4] -20.1% | [5] -35.7% | [6] -21.9%

Cn1c(=O)c2[nH]c(CCNC(=O)c3ccccc3)nc2n(C)c1=O
inactive: [1] 2.05% | [2] -9.75% | [3] -30.2% | [4] -38.5% | [5] -40.8% | [6] -9.95%

O=C(CCC(=O)Nc1cccc([N+](=O)[O-])c1)CC(=O)c1ccc(Cl)cc1
inactive: [1] -26.6% | [2] -4% | [3] -7.9% | [4] -25% | [5] -12.1% | [6] -23.3%

O=c1n(-c2ccccc2)c(=O)n2n1C1C3C4C3C2C2(F)C4C12 (stereo not given)
inactive: [1] -6.95% | [2] 14.3% | [3] 19.9% | [4] 8.6% | [5] 7.75% | [6] 9.6%

COc1cc(/C=C/C(C)=O)ccc1OP(=O)(O)O
inactive: [1] -22.4% | [2] -24.4% | [3] -29.8% | [4] 0.1% | [5] -32.1% | [6] 7.65%

CSc1nc(N)c(NS(=O)(=O)c2ccc(NC(C)=O)cc2)c(=O)[nH]1
inactive: [1] 5.85% | [2] 1.8% | [3] 9.05% | [4] -12.7% | [5] 2.45% | [6] 15.4%

CCCCCCCCC(=O)Nc1nc2nc[nH]c2c(=O)[nH]1
inactive: [1] -9.65% | [2] -33.2% | [3] -15.3% | [4] -30.1% | [5] -14.3% | [6] -5.45%

CCCCn1cnc2ccc3nc(-c4ccccc4)c(-c4ccccc4)nc3c2c1=O
inactive: [1] 43.8% | [2] -15.4% | [3] 9.3% | [4] 4.1% | [5] 1.5% | [6] 4.65%

COC(=O)NN(C(=O)OC)C12CCCCC1N(C(=O)OC)N(C(=O)OC)c1c2ccc2cc(OC)ccc12 (stereo not given)
inactive: [1] 24.4% | [2] -0.7% | [3] 7.65% | [4] -14.1% | [5] 4.2% | [6] 10.9%

CN1CCS(=O)(=O)NC(Cc2ccccc2)C(=O)N2CCCC2C1=O (stereo not given)
inactive: [1] -6.5% | [2] -13.2% | [3] -4.5% | [4] 29.6% | [5] -11.7% | [6] -8.5%

CCO/C=C1/N=C(c2ccccc2Cl)OC1=O
inactive: [1] 10.2% | [2] 5.25% | [3] -1.05% | [4] -30.1% | [5] -17.1% | [6] 14.3%

CN(C)C(=O)C1C2CC3OC(=O)C1C3C2 (stereo not given)
inactive: [1] 15.8% | [2] -5.4% | [3] 6.2% | [4] -41.3% | [5] -1.65% | [6] -0.6%

CC(O)(c1ccc(OCCC[N+](C)(C)C)cc1)C(C)(O)c1ccc(OCCC[N+](C)(C)C)cc1 (stereo not given)
inactive: [1] -25.5% | [2] -17.1% | [3] -39% | [4] 12.9% | [5] -16.9% | [6] -27.6%

O=c1ncccn1C1OC(CO)C(O)C1F (stereo not given)
inactive: [1] 4.75% | [2] -6.7% | [3] 9.5% | [4] -7.15% | [5] 3.75% | [6] -1.7%

COC(=O)C(CC(=O)Nc1ccc(Cl)c(Cl)c1)C(=O)C(=O)Nc1ccc(Cl)c(Cl)c1 (stereo not given)
inactive: [1] -36.2% | [2] -15.6% | [3] -34% | [4] 6.6% | [5] -3.25% | [6] -10.7%

CC(=O)NC(C(=O)Nc1ccccc1)=C(C)C
inactive: [1] -7.45% | [2] -7.9% | [3] -11.8% | [4] -11.5% | [5] 5.25% | [6] 0.8%

Cc1ccc(N2C(=O)CS/C2=C(\C#N)c2nc3ccccc3[nH]2)cc1
inactive: [1] -78.5% | [2] -62% | [3] -66.1% | [4] -57.9% | [5] -76.8% | [6] -40.2%

CC(C)(C)NC(=O)CCC1C(C(=O)NC(C)(C)C)C2(Cl)C(Cl)=C(Cl)C1(Cl)C2(Cl)Cl (stereo not given)
inactive: [1] 6.2% | [2] 12% | [3] 1.6% | [4] 9.8% | [5] 15.6% | [6] -2.05%

N#C/C1=C(\C#N)CCC2(C#N)C3C=CC(O3)C2(C#N)CC1 (stereo not given)
inactive: [1] 14.9% | [2] 12.6% | [3] -0.65% | [4] 13.3% | [5] 8.45% | [6] 23.1%

O=C(c1ccc(Cl)cc1)c1cccc(Cl)c1
inactive: [1] -6.35% | [2] -16.1% | [3] -3.7% | [4] -1.5% | [5] -10% | [6] 6.3%

NC(=O)C(=CN1C(=O)/C(=C/c2ccccc2O)SC1=S)C(N)=O
inactive: [1] -21.6% | [2] 2.9% | [3] 10.9% | [4] 28.4% | [5] -4.85% | [6] -24.1%

C=C1CCC23CC(CC[C@@H]2[C@@]12C[C@@H](c1ccoc1)OC2=O)OC3=O (stereo not given in full)
inactive: [1] 2.6% | [2] -12.6% | [3] -8.6% | [4] -5.1% | [5] 5.35% | [6] 1.8%

CCOC(=O)CS(=O)(=O)C1CCCCC1c1cc(OC)c(OC)c(OC)c1 (stereo not given)
inactive: [1] 3.25% | [2] -3.2% | [3] -5% | [4] -6.7% | [5] 0.6% | [6] 10.4%

O=C1C2C(C(=O)N1c1ccccc1)C1(Br)c3ccccc3C2(Br)C2C(=O)N(c3ccccc3)C(=O)C21 (stereo not given)
inactive: [1] -9.6% | [2] 6.3% | [3] -3.35% | [4] -13.4% | [5] -4.55% | [6] -2.55%

CN(C)CCNc1nnc(NCCN(C)C)c2cc3ccccc3cc12
inactive: [1] -0.7% | [2] 27.3% | [3] -2.45% | [4] 10.5% | [5] -1.4% | [6] 7.45%

Nc1nc(SCC(=O)O)[nH]c(=O)c1N
inactive: [1] -16.2% | [2] 30.1% | [3] -1.7% | [4] 6.25% | [5] -0.25% | [6] 2.7%

COc1cc(OC)c(C(C)=O)c(O)c1OC
inactive: [1] 2.75% | [2] 1.05% | [3] 10.9% | [4] 10.6% | [5] 11.1% | [6] 15.2%

C=C(C)c1ccc2c(c1)C(=O)C[C@@H]1[C@](C)(C#N)CCC[C@]21C
inactive: [1] -19.9% | [2] -16.3% | [3] 32.2% | [4] -52% | [5] 46.9% | [6] -33.9%

Cc1ccc(S(=O)(=O)NC(=O)c2ncn(C3OC(CO)C(O)C3O)c2N)cc1 (stereo not given)
inactive: [1] -5.15% | [2] 10.8% | [3] 12.7% | [4] 15.1% | [5] 1.5% | [6] 1.55%

O=C1CCc2ccccc21
inactive: [1] -26.6% | [2] -10.5% | [3] -15% | [4] 15.1% | [5] 3.25% | [6] 7.75%

O=C(OCc1ccccc1CN1CCCC1)c1ccc(Br)cc1
inactive: [1] 11% | [2] -6.05% | [3] -9.9% | [4] -16.9% | [5] 20.1% | [6] -17.9%

COc1ccccc1C(=O)O
inactive: [1] -7.45% | [2] -16.8% | [3] -9.4% | [4] -1.75% | [5] -7.35% | [6] -5%
